Laboratory results: PubChem BioAssay AID1490 (National Center for Advancing Translational Sciences (NCATS), 2009)
Values joined by “and” are separate entries in the source; they are usually repeats but may differ in a detail not shown here. Identical values can stand only once. The whole screen tested about 310,000 compounds, of which about 11,000 (3.5%) were called active. Inconclusive results (about 4%) are left out. This is one part of a sample in which actives are shown more often than they occur. The source holds several records for some structures; these can differ, active in one and inactive in another. Unmarked numbers belong to inactive results. Calls follow the shape of the dose curve; as a rule, active = well fitted inhibition curve with a large enough effect; inconclusive = small, poorly fitted or top-dose-only effect, or another doubt; inactive = no such curve, though single readings can be large or run the other way.

Target: 4'-phosphopantetheinyl transferase ffp (Bacillus subtilis) (UniProt Q9F4F7)
Assay: qHTS Assay for Inhibitors of Bacillus subtilis Sfp phosphopantetheinyl transferase (PPTase);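 also: the enzyme is Sfp with the accession as filed and its product quenches rhodamine fluorescence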;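 as to largest response in the series, negative = inhibition: 0% = enzyme reaction without inhibitor and -100% = no enzyme wells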
Conditions: Biochemical Sfp PPTase activity
Description: Assay Submitter: Michael Burkart, University of California, San Diego
Screening Center PI: Austin, C.P.
Screening Center: NIH Chemical Genomics Center [NCGC]
The covalent attachment of a phosphopantetheinyl (4'-PP) arm to a variety of synthases and other proteins is a key posttranslational protein modification. The 4'-PP is installed on the proteins post-translationally from coenzyme A (CoA) on a conserved serine residue by action of phosphopantetheinyl transferase (PPTase) enzymes. Phosphopantetheinylation is essential for synthase activity, and removal of the PPTase gene precludes natural product synthesis in microorganisms, or in the case of fatty acid biosynthesis, renders the organism unviable. PPTase enzymes belong to a distinct structural superfamily. Within bacteria, these enzymes are grouped into two classes based upon primary structure, the AcpS-Type and Sfp-Type PPTases.
Sfp-type PPTases, corresponding to an activator of surfactin production in Bacillus subtilis, are responsible for modifying type I polyketide and nonribosomal peptide synthases of prokaryotes. Sfp-type PPTases are responsible for the activation of a variety of pathogen-associated virulence factors. Among these compounds are toxins such as mycolactone from Mycobacterium ulcerans, siderophores such as vibriobactin from Vibrio cholerae or mycobactin from Mycobacterium tuberculosis, as well as the mycolic acids which form the waxy cell wall of Mycobacteria. The biosyntheses of these natural products are considered attractive targets for drug design.
In search of small molecule Sfp-PPTase inhibitors, a fluorescence quenching assay was developed for detection of Bacillus subtilis Sfp-PPTase enzymatic activity in a miniaturized high-throughput format. The consensus ybbr acceptor peptide […] was N-terminally labeled with Black Hole Quencher-2 (BHQ-2) and used in combination with rhodamine-labeled coenzyme A as a co-substrate.
Inhibition of Sfp-PPTase was detected by recording the fluorescence intensity change over a 30-minute reaction period at a 525 nm excitation and 598 nm emission. Reagents were supplied by Michael Burkart and Timothy Foley, University of California at San Diego.
This BioAssay deposition is for validation of the developed Sfp-PPtase assay.
Assay Buffer: 50 mM Hepes-Na pH 7.6, 10 mM MgCl2, 0.01% Nonidet P-40, and 0.01% BSA.
3 uL of Sfp-PPTase enzyme (final concentration 15 nM) and 1 uL of substrate mixture (final concentration for rhodamine-CoA and BHQ-2-YbbR 5 uM and 12.5 uM, respectively) dispensed in columns 1, 2, 5 - 48. Columns 1 and 2 used to generate neutral control (uninhibited reaction)
Three uL of reagents, consisting of buffer (in columns 3 and 4 as negative control) and Sfp-PPTase (in columns 1, 2, 5 - 48) were dispensed into 1,536-well Greiner black solid bottom plate. Compounds (23 nL) were transferred via Kalypsys pintool equipped with 1,536-pin array. The plate was incubated for 15 min at room temperature, followed by the addition of 1 uL substrate to start the reaction. The plate was then centrifuged at 1000 rpm for 15 seconds, and the fluorescence intensity recorded on a ViewLux High-throughput CCD imager (Perkin-Elmer) using standard BODIPY optics (525 nm excitation and 598 nm emission). The plate was then incubated for 30 minutes, and a second read on the ViewLux was performed. The fluorescence intensity difference over the 30-minute period was used to calculate the respective reaction rate for each well.
Potency is read from the fitted curve at half-maximal effect.

SMILES	largest response in the series, negative = inhibition	Potency
CC(=O)Oc1ccccc1C(=O)Nc1ncc([N+](=O)[O-])s1	-19.7%	50.1 µM (active)
O=C1N=c2ccccc2=C/C1=C\c1c(O)[nH]c(=S)[nH]c1=O	–	25.1 µM (active)
Cc1ccc(N(C)C(=O)Oc2cccc3ccc(C)nc23)cc1	4.73%	–
CO[C@@H]1C[C@@H](C[C@H]2CC[C@H](C)[C@@H]([C@@H](C)C(=O)O)O2)O[C@]2(O[C@](C)([C@H]3CC[C@@](C)(C4OC([C@H]5O[C@@](O)(CO)[C@H](C)C[C@@H]5C)C[C@@H]4C)O3)C[C@H]2C)[C@@H]1C (stereo partly drawn)	23.4%	–
CCCCC/C=C\C/C=C\C/C=C\C/C=C\CCCCCC(=O)NCCO	-11.4% and -19.7% and 32%	25.1 µM (active)
CCCCC/C=C\C/C=C\C/C=C\C=C\[C@H](CCCC(=O)O)OO	1.29% and 7.78%	–
CC[C@]1(O)C(=O)OCc2c1cc1n(c2=O)Cc2cc3ccccc3nc2-1	6.01%	–
CC(=O)c1c(O)n(C2CCCCCC2)c(=O)[nH]c1=O	6.22%	–
C=CCN(CC=C)C(=O)Nc1ccc(OCC)cc1	0.3%	–
CN1CCN(C(=S)SCC(=O)Nc2ccc(Cl)cc2C(=O)c2ccccc2)CC1	-8.26%	–
C=CCN1C(=O)NC(=O)/C(=C/c2ccc(OCC(=O)Nc3ccc(C)cc3)cc2)C1=O	–	35.5 µM (active)
CC(c1ccccc1)(c1ccccc1)c1ccncc1	5%	–
Cc1ncsc1CCCl	–	79.4 µM (active)
BrC1C(Br)C(Br)C(Br)C(Br)C1Br (stereo not drawn)	–	79.4 µM (active)
CCCCC/C=C\C/C=C\C/C=C\CCCCCCC(=O)NCCO	-6.26% and -18.5% and 24.4%	–
CCOP(=S)(OCC)C(O)CCCCCn1c(=O)c(F)cn(C2CCCO2)c1=O (stereo not drawn)	8.97%	–
Cc1ccc(-c2nn(CCC#N)cc2C(=O)O)cc1C	25.7%	–
CO[C@H]1[C@@H](O)[C@@H](C)O[C@H](O[C@H]2[C@H](Oc3cccc4c(O)c5c(=O)oc6ccc(C)c7c(=O)oc(c34)c5c67)O[C@H](C)[C@H](O)[C@@H]2O)[C@@H]1O	-22.5%	–
CC(=O)c1c(O)c(C)c(O)c(Cc2c(O)c3c(c(C(=O)/C=C/c4ccccc4)c2O)OC(C)(C)C=C3)c1O	-11.4% and -12.1% and -5.71%	–
Cc1noc(C)c1CSc1nc2cc(S(=O)(=O)N3CCOCC3)ccc2o1	–	20 µM (active)
O=[N+]([O-])c1ccc(C2C3C(c4ccccc4)=NC4(CCCCC4)N32)cc1 (stereo not drawn)	-4.07%	–
CCC(C)C(=O)O[C@@H]1C[C@@]2(C)C(c3ccoc3)OC(=O)CC23OC2(C)O[C@@]14[C@@]1(C)C(CC(=O)OC)C5(C)CC1(O)C(O)(C5OC(=O)C1(C)OC1C)C(OC(C)=O)[C@@]34O2 (stereo partly drawn)	3.31%	–
CN(C)C1C(=O)C(C(N)=O)=C(O)[C@@]2(O)C(=O)C3=C(O)c4c(O)cccc4[C@@](C)(O)C3C[C@@H]12 (stereo partly drawn)	-32.6%	–
COc1ccc(C2Oc3c(I)c(OC)cc(OC)c3CC2O)cc1OC (stereo not drawn)	-16.3%	–
O=c1[nH]c(=O)n(-c2ccccc2)c(O)c1C=NC12CN3CN(CN(C3)C1)C2	-28%	–
CN(C)CC1CCCCC1OC(=O)c1ccc(Cl)c(Cl)c1 (stereo not drawn)	-11.6%	–

SMILES	largest response in the series, negative = inhibition	Potency
N#CC(C#N)=Cc1cc(O)c(O)c([N+](=O)[O-])c1	-27.4% and 8.16%	–
c1cc2c(cc1CCNC1CCCCCC1)OCO2	-0.383%	–
c1ccc(CN2CC[C@@]3(CCCNC3)C2)cc1	1.98%	–
COC1=C[C@]23CCCN2CCc2cc4c(cc2[C@@H]3[C@@H]1O)OCO4	1.35%	–
CC(C)(C)c1ccc(CN2C(=O)CN=C(c3ccccc3)c3ccccc32)cc1	-3.66%	–
COc1ccc(NC(=O)N2CCC3(CC2)OCCO3)c(OC)c1	-7.26%	–
CCNC[C@H](O)c1cccc(O)c1	18.1%	–
COc1ccccc1N1CCN(C(CNC(=O)Oc2ccccc2)c2cccnc2)CC1 (stereo not drawn)	2.8%	–
CNP1(NC)=Nc2nn(-c3ccccc3)c(N)c2C(c2ccccc2)=N1	2.05%	–
CCN(CC)c1nc(C)cc(OP(=S)(OC)OC)n1	6.37%	–
CCC1(c2ccccc2)C(=O)NC(=O)N(C)C1=O (stereo not drawn)	9.18%	–
COc1ccc(CN2C(=O)NC(=O)/C(=C\c3ccc(OC)c(OC)c3OC)C2=O)cc1	–	56.2 µM (active)
Clc1ccc([C@@H]2C[C@H]3CC[C@@H]2N3)cn1	9.37%	–
O=C1NC(=O)C(CCc2ccccn2)(Cc2cccc(Cl)c2Cl)C(=O)N1c1ccc(Br)cc1 (stereo not drawn)	4.65%	–
C/C=C1\C2C=C(C)CC1(N)c1ccc(=O)[nH]c1C2 (stereo not drawn)	24.3%	–
O=C(N/N=C/c1c(O)n(C2CC2)c(=S)[nH]c1=O)c1ccccc1Cl	9.37%	–
COc1cccc(N2C(=O)NC(=O)/C(=C\c3ccc([N+](=O)[O-])s3)C2=O)c1	–	31.6 µM (active)
Cc1ccc2c(c1)=C/C(=C\c1c(O)[nH]c(=O)[nH]c1=O)C(=O)N=2	–	28.2 µM (active)
COc1ccc(CCn2c(O)c(C=NC3CC3)c(=O)[nH]c2=O)cc1OC	12.3%	–
Cc1ccc(-n2c(O)c(C=NCC3CCCO3)c(=O)[nH]c2=O)c(C)c1 (stereo not drawn)	-4.95%	–
CC1=CC(=O)C2=C(C)C[C@H](O)[C@H]3[C@H](C)C(=O)O[C@@H]3C12 (stereo partly drawn)	33%	–
CCN1C[C@@]2(COC)CC[C@H](OC)[C@]34[C@@H]1[C@]1(OCO[C@@]15C[C@@H](OC)C1C[C@H]3[C@H]5[C@@H]1OC)[C@H](O)[C@@H]24	4.99%	–
CN(C)CC1CCCCC1=O (stereo not drawn)	9.1%	–
c1ccc2sc(C3CCCNC3)nc2c1 (stereo not drawn)	9.62%	–
CCN1CC2C3CCC(C)(O3)C2C1 (stereo not drawn)	13.8%	–
